Source: PubChem BioAssay (NCATS)
Records with an inconclusive call do not appear. A number with no mark means an inactive call. Calls of active or inactive are those of the source. Calls follow the shape of the dose curve; as a rule, active = well fitted inhibition curve with a large enough effect; inconclusive = small, poorly fitted or top-dose-only effect; inactive = flat fitted curve, though single readings scatter. Peptide text beside a SMILES is read from it.

Tested on: CP185
Experiment: qHTS profiling for inhibitors of Plasmodium falciparum proliferation (AID 504749); also: nearly all actives have a fitted effect of over 60% in size;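 as to activity, negative = inhibition: 0% = DMSO vehicle and full inhibition = artemisinin control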
Conditions: P. falciparum in erythrocytes, SYBR Green DNA, 72 h; series mostly up to 12.8 µM; activity, negative = inhibition: at the top concentration
Procedure, shortened: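 Fluorescence of SYBR Green-bound parasite DNA, read at 485/535 nm, served as the growth measure. Infected erythrocytes were cultured with compound 72 h; artemisinin (0.29 uM) and DMSO wells defined the normalization range.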
Potency is read from the fitted curve at half-maximal effect.

Row | Structure (SMILES) | activity, negative = inhibition | Potency
1 | CCC(C)C(=O)OC1CCC=C2C=CC(C)C(CCC3CC(O)CC(=O)O3)[C@@H]21 (some centres not stated) | 3.61% [at 28.7 µM] | 
2 | C[C@]1(c2ccccc2)OC(C(=O)O)=CC1=O | -5.81% [at 28.7 µM] | 
3 | OCC1OC([S-])[C@H](O)C(O)C1O.[Au+] (some centres not stated) | 3.12% [at 28.7 µM] | 
4 | COC(=O)N/N=C/C1=C[N+](=O)c2ccccc2[N+]1=O | 4.34% [at 28.7 µM] | 
5 | CN1CC(=O)N=C1N | 3.8% [at 28.7 µM] | 
6 | CNC1CC(N)[C@H](O)[C@@H](O[C@@H]2OC(CO)C3OC4(OC(C(N)CO)C(O)C(O)C4O)O[C@@H]3[C@H]2O)C1O (some centres not stated) | 6.21% [at 28.7 µM] | 
7 | COC1C=CO[C@@]2(C)Oc3c(C)c(O)c4c(O)c(c(C=NN5CCN(C)CC5)c(O)c4c3C2=O)NC(=O)/C(C)=C\C=CC(C)C(O)[C@@H](C)C(O)C(C)[C@H](OC(C)=O)C1C (some centres not stated) |  | 3160 nM (active)
8 | CC(=O)N[C@@H]1C(O)OC(CO)C(O)C1O (some centres not stated) | 1.99% [at 28.7 µM] | 
9 | CCC(CCC(C)C1CCC2C3CC=C4CC(O)CC[C@@]4(C)C3CC[C@@]12C)C(C)C (some centres not stated) | 1.7% [at 28.7 µM] | 
10 | O=C1OC(CO)C(O)C(O)C1O (configuration not stated) | 2.36% [at 28.7 µM] | 
11 | COc1ccc(CC(N)C(=O)NC2C(CO)OC(n3cnc4c(N(C)C)ncnc43)C2O)cc1 (configuration not stated) |  | 631 nM (active)
12 | CCCC(=O)O[C@]1(C(=O)CO)CCC2[C@@H]3CCC4=CC(=O)CC[C@]4(C)C3C(O)C[C@]21C (some centres not stated) | 6.54% [at 28.7 µM] | 
13 | COC(=O)C(Cc1ccccc1)NC(=O)C(N)CC(=O)O (stereo not drawn) (H-Asp-Phe-OMe; configuration not given here) | 5.01% [at 28.7 µM] | 
14 | CC[C@@]12CCCN3CCc4c(n(c5ccccc45)[C@](O)(C(=O)OC)C1)C32 (some centres not stated) | 8.84% [at 28.7 µM] | 
15 | CC1(C)SC2C(N3C(=O)C(c4ccccc4)NC3(C)C)C(=O)N2C1C(=O)O (configuration not stated) | 3.5% [at 28.7 µM] | 
16 | CC1CCC(C(C)C)C(=O)C1 (configuration not stated) | -5% [at 28.7 µM] | 

Row | Structure (SMILES) | activity, negative = inhibition | Potency
17 | CC(=O)N[C@H](CC(C)C)C(=O)O | 7.09% [at 28.7 µM] | 
18 | CC(C)C1CCC(C(=O)NC(Cc2ccccc2)C(=O)O)CC1 (configuration not stated) | -13.8% [at 28.7 µM] | 
19 | COc1ccc2cc(C(C)CO)ccc2c1 (configuration not stated) | 6.01% [at 28.7 µM] | 
20 | COc1ccc2cc1Oc1ccc(cc1)CC1c3c(cc4c(c3Oc3cc5c(cc3OC)CCN(C)C5C2)OCO4)CCN1C (configuration not stated) |  | 7940 nM (active)
21 | CNC1C(OC2C(O[C@@H]3C(O)C(O)[C@@H](N=C(N)N)C(O)C3N=C(N)N)OC(C)[C@@]2(O)CO)OC(CO)C(O)C1O (some centres not stated) | 0.432% [at 28.7 µM] | 
22 | CC1C2CCC3C4CC=C5CC(N(C)C)CC[C@@]5(C)C4CC[C@@]32CN1C (some centres not stated) | 13.8% [at 28.7 µM] | 
23 | C[C@]12C=CC(=O)C=C1CCC1C2C(O)C[C@]2(C)C1CC[C@]2(O)C(=O)CO (some centres not stated) | 2.85% [at 28.7 µM] | 
24 | COc1ccc2c(c1)N(C[C@@H](C)CN(C)C)c1ccccc1S2 | -12.6% | 
25 | CCOC(=O)C1=CC(OC(CC)CC)C(NC(C)=O)C(N)C1 (configuration not stated) | -1.28% [at 28.7 µM] | 
26 | CN(C)CCc1c[nH]c2ccc(CC3COC(=O)N3)cc12 (configuration not stated) | 6.26% [at 28.7 µM] | 
27 | NCC1CCC(N)C(O[C@@H]2C(O)[C@H](O[C@H]3OC(CO)C(O)C(N)C3O)[C@@H](N)C[C@H]2N)O1 (some centres not stated) | 2.6% [at 28.7 µM] | 
28 | OCC1O[C@H](OC2C(CO)O[C@@](O)(CO)C2O)C(O)C(O)C1O (some centres not stated) | 9.77% [at 28.7 µM] | 
29 | CC1(C)OC2CO[C@]3(COS(N)(=O)=O)OC(C)(C)OC3C2O1 (some centres not stated) | 0.885% [at 28.7 µM] | 
30 | CC(=O)OC1CCC2C3CCc4cc(O)ccc4C3CCC12C (configuration not stated) | 4.6% [at 28.7 µM] | 
31 | CN(C)CCCOC1C(C(O)CO)OC2OC(C)(C)O[C@@H]21 (some centres not stated) | 7.72% [at 28.7 µM] | 
32 | COc1cc(C2c3cc4c(cc3C(O[C@@H]3OC5COC(c6cccs6)OC5C(O)C3O)C3COC(=O)C23)OCO4)cc(OC)c1O (some centres not stated) |  | 2240 nM (active)
